# Experimental data: the supplement of paper PMC8728848
# The entries come from a sample that favours the strongest signals as a whole.
# What was measured:
# Test in all cases: glycan array binding signal (z-score within array); higher = stronger binding
# Details in all cases: glycan notation: IUPAC condensed, linker removed
# [1] = test system: Gal(b1-4)GlcNAc(b1-2)Man(a1-3)Man(b1-4)GlcNAc(b1-4)GlcNAc
# In short: (§1)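 Negative Z-scores can be read as non-binding. The Z-score is calculated within each array and then averaged across arrays of one protein sequence at different concentrations or buffers and across linkers. Arrays, 3228 in all, were curated from the Consortium for Functional Glycomics database and kept only where the protein sequence was available.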
# [2] = test system: Gal(b1-4)GlcNAc(b1-2)Man(a1-3)[Gal(b1-4)GlcNAc(b1-2)Man(a1-6)]Man(b1-4)GlcNAc(b1-4)[Fuc(a1-6)]GlcNAc
# In short: as §1
# [3] = test system: Gal(b1-4)GlcNAc(b1-2)Man(a1-3)[GlcNAc(b1-2)Man(a1-6)]Man(b1-4)GlcNAc(b1-4)GlcNAc
# In short: as §1
# [4] = test system: Gal(b1-4)GlcNAc(b1-2)Man(a1-3)[Gal(b1-4)GlcNAc(b1-2)Man(a1-6)]Man(b1-4)GlcNAc(b1-4)GlcNAc
# In short: as §1
# [5] = test system: Gal(b1-4)GlcNAc(b1-2)Man(a1-6)[Man(a1-3)]Man(b1-4)GlcNAc(b1-4)GlcNAc
# In short: as §1
# [6] = test system: Gal(b1-4)GlcNAc(b1-2)Man(a1-6)[GlcNAc(b1-2)Man(a1-3)]Man(b1-4)GlcNAc(b1-4)GlcNAc
# In short: as §1
# [7] = test system: Gal(b1-4)GlcNAc(b1-2)[Gal(b1-4)GlcNAc(b1-6)]Man(a1-6)[Gal(b1-4)GlcNAc(b1-2)Man(a1-3)]Man(b1-4)GlcNAc(b1-4)[Fuc(a1-6)]GlcNAc
# In short: as §1
# [8] = test system: Gal(b1-4)GlcNAc(b1-2)[Gal(b1-4)GlcNAc(b1-6)]Man(a1-6)[GlcNAc(b1-4)][Gal(b1-4)GlcNAc(b1-2)[Gal(b1-4)GlcNAc(b1-4)]Man(a1-3)]Man(b1-4)GlcNAc(b1-4)[Fuc(a1-6)]GlcNAc
# In short: as §1
# [9] = test system: Gal(b1-4)GlcNAc(b1-3)Gal(b1-4)GlcNAc(b1-3)Gal(b1-4)GlcNAc(b1-2)[Gal(b1-4)GlcNAc(b1-3)Gal(b1-4)GlcNAc(b1-3)Gal(b1-4)GlcNAc(b1-6)]Man(a1-6)[Gal(b1-4)GlcNAc(b1-3)Gal(b1-4)GlcNAc(b1-3)Gal(b1-4)GlcNAc(b1-2)Man(a1-3)]Man(b1-4)GlcNAc(b1-4)[Fuc(a1-6)]GlcNAc
# In short: as §1
# [10] = test system: Gal(b1-4)GlcNAc(b1-2)Man
# In short: as §1
# [11] = test system: Gal(b1-4)GlcNAc(b1-2)[Gal(b1-4)GlcNAc(b1-6)]Man(a1-6)[Gal(b1-4)GlcNAc(b1-2)Man(a1-3)]Man(b1-4)GlcNAc(b1-4)GlcNAc
# In short: as §1
# [12] = test system: Gal(b1-4)GlcNAc(b1-3)Gal(b1-4)GlcNAc(b1-3)Gal(b1-4)GlcNAc(b1-2)Man(a1-3)[Gal(b1-4)GlcNAc(b1-3)Gal(b1-4)GlcNAc(b1-3)Gal(b1-4)GlcNAc(b1-2)Man(a1-6)]Man(b1-4)GlcNAc(b1-4)GlcNAc
# In short: as §1
# [13] = test system: Gal(b1-4)GlcNAc(b1-3)Gal(b1-4)GlcNAc(b1-3)Gal(b1-4)GlcNAc(b1-2)Man(a1-3)[Gal(b1-4)GlcNAc(b1-3)Gal(b1-4)GlcNAc(b1-3)Gal(b1-4)GlcNAc(b1-2)Man(a1-6)]Man(b1-4)GlcNAc(b1-4)[Fuc(a1-6)]GlcNAc
# In short: as §1
# [14] = test system: Gal(b1-4)GlcNAc(b1-3)Gal(b1-4)GlcNAc(b1-3)Gal(b1-4)GlcNAc(b1-3)Gal(b1-4)GlcNAc(b1-2)Man(a1-3)[Gal(b1-4)GlcNAc(b1-3)Gal(b1-4)GlcNAc(b1-3)Gal(b1-4)GlcNAc(b1-3)Gal(b1-4)GlcNAc(b1-2)Man(a1-6)]Man(b1-4)GlcNAc(b1-4)[Fuc(a1-6)]GlcNAc
# In short: as §1
# [15] = test system: Gal(b1-4)GlcNAc(b1-3)Gal(b1-4)GlcNAc(b1-3)Gal(b1-4)GlcNAc(b1-3)Gal(b1-4)GlcNAc(b1-2)[Gal(b1-4)GlcNAc(b1-3)Gal(b1-4)GlcNAc(b1-3)Gal(b1-4)GlcNAc(b1-3)Gal(b1-4)GlcNAc(b1-6)]Man(a1-6)[Gal(b1-4)GlcNAc(b1-3)Gal(b1-4)GlcNAc(b1-3)Gal(b1-4)GlcNAc(b1-3)Gal(b1-4)GlcNAc(b1-2)Man(a1-3)]Man(b1-4)GlcNAc(b1-4)[Fuc(a1-6)]GlcNAc
# In short: as §1
# [16] = test system: Gal(b1-4)GlcNAc(a1-6)Gal(b1-4)GlcNAc
# In short: as §1
# [17] = test system: Gal(b1-4)GlcNAc(b1-2)Man(a1-3)[Man(a1-6)]Man(b1-4)GlcNAc(b1-4)GlcNAc
# In short: as §1
# [18] = test system: Gal(b1-4)GlcNAc(b1-2)Man(a1-6)Man(b1-4)GlcNAc(b1-4)GlcNAc
# In short: as §1
# [19] = test system: Gal(b1-4)GlcNAc(b1-3)Gal(b1-4)GlcNAc(b1-2)Man(a1-3)[Gal(b1-4)GlcNAc(b1-3)Gal(b1-4)GlcNAc(b1-2)Man(a1-6)]Man(b1-4)GlcNAc(b1-4)GlcNAc
# In short: as §1
# [20] = test system: Gal(b1-4)GlcNAc(b1-3)Gal(b1-4)GlcNAc(b1-2)[Gal(b1-4)GlcNAc(b1-3)Gal(b1-4)GlcNAc(b1-6)]Man(a1-6)[Gal(b1-4)GlcNAc(b1-3)Gal(b1-4)GlcNAc(b1-2)Man(a1-3)]Man(b1-4)GlcNAc(b1-4)GlcNAc
# In short: as §1
substance,measurement,setting,value
"BambL (Burhholderia ambifaria), Q0B4G1",glycan array binding signal (z-score),[1],-0.313
same,glycan array binding signal (z-score),[2],0.351
same,glycan array binding signal (z-score),[3],-0.301
"SiiE (Salmonella typhimurium), A0A0H3NVH0",glycan array binding signal (z-score),[4],2.4
same,glycan array binding signal (z-score),[5],0.213
AgI/II Vhelical-GFP (Streptococcus mutans),glycan array binding signal (z-score),[6],-0.18
same,glycan array binding signal (z-score),[7],-0.078
same,glycan array binding signal (z-score),[8],-0.092
same,glycan array binding signal (z-score),[9],0.214
LcI (Legionella pneumophila),glycan array binding signal (z-score),[10],0.449
same,glycan array binding signal (z-score),[11],0.017
same,glycan array binding signal (z-score),[12],0.132
same,glycan array binding signal (z-score),[13],-0.212
same,glycan array binding signal (z-score),[14],0.132
Actinohivin (Actinomycete K97),glycan array binding signal (z-score),[9],0.097
same,glycan array binding signal (z-score),[15],-0.012
"SpGH101 (Streptococcus pneumoniae), Q8DR60",glycan array binding signal (z-score),[16],-0.178
same,glycan array binding signal (z-score),[17],-0.069
"Wza (Escherichia coli), P0A930",glycan array binding signal (z-score),[18],1.02
AgI/IIC123-GFP (Streptococcus mutans),glycan array binding signal (z-score),[11],-0.449
same,glycan array binding signal (z-score),[8],-0.015
same,glycan array binding signal (z-score),[19],3.9
same,glycan array binding signal (z-score),[20],-0.185
Epa22,glycan array binding signal (z-score),[2],1.95
